# Out of some 170,000 compounds screened, about 900 (0.53%) were called active.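 Rule for the calls: active = relative growth at most 50% at the other temperature and 20+ points below 30 °C, or under 10% at both; inactive = the rest, inconclusive results apart.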 For the sample, actives were picked, then their nearest neighbours and some compounds at random.
# Assay: S. aureus growth inhibition at 42 and 30 °C, primary screen, LtaS inhibitor project, RN4220, two temperatures (AID 720641)
# Conditions: OD600, 20 h, 42 °C, stronger effect = lower value
Compound,relative growth,relative growth (measured here: growth at 30 °C)
CCSc1ncc(Cl)c(C(=O)Nc2cc(C)ccc2C)n1,108% (inactive),85.1%
Cc1cccn2c(=O)cc(CN3CCC(C(=O)N4CCOCC4)CC3)nc12,98.4% (inactive),88.3%
CN(C)S(=O)(=O)c1ccc(C(=O)Nc2nnc(C3CC3)o2)cc1,78.8% (inactive),59.5%
Cc1ccccc1-c1nc(CS(=O)(=O)CC(=O)NC(C)c2ccccc2)c(C)o1 (stereo not given),101% (inactive),105%
O=C(O)C1CCC(CNS(=O)(=O)c2ccc(Br)cc2)CC1 (stereo not given),108% (inactive),96.5%
Cc1c(C(=O)NC2CCCC2)oc2ccc(S(=O)(=O)N(C)C3CCCCC3)cc12,142% (inactive),89.2%
O=C(Cc1n[nH]c(=O)c2ccccc12)N/N=C/c1ccc(-c2ccc(Br)cc2)o1,95.6% (inactive),86.9%
Cc1ccc(NC(=O)c2nc(S(=O)(=O)Cc3cccc(C)c3)ncc2Cl)cc1,8.42% (active),21.7%
CCn1nc(-c2cccs2)cc1C(=O)N(C)C,105% (inactive),86.8%
O=S(=O)(NCCC12CC3CC(CC(C3)C1)C2)c1cc(Cl)ccc1Cl,80.5% (inactive),66.9%
CCOC(=O)C1=C(C)Nc2[nH]c(=O)[nH]c(=O)c2C1c1ccccc1 (stereo not given),94.1% (inactive),92.8%
Oc1ccc(-c2cccc(-c3ccc(O)cc3)c2)cc1,97.5% (inactive),59.9%
O=C(Sc1nc(-c2ccccc2)c(-c2ccccc2)[nH]1)c1cccs1,84.6% (inactive),74.2%
Cc1ccc(NC(=O)CC2SC(=Nc3ccc(S(N)(=O)=O)cc3)NC2=O)cc1 (stereo not given),100% (inactive),94.2%
Nc1cc(C(F)(F)F)ccc1-n1cccn1,92.8% (inactive),95.4%
CS(=O)(=O)NCCNc1cc(-c2ccccc2)nc2ccccc12,99.5% (inactive),72.5%
COc1cc(/C=C/C(=O)OCC(N)=O)ccc1OCC#N,46.3% (active),78.8%
CC1CCCCN1S(=O)(=O)c1ccc(C(=O)Nc2nnc(-c3cccs3)o2)cc1 (stereo not given),2.04% (active),1.82%
CN1CCN(c2nc(C34CC5CC(CC(C5)C3)C4)cs2)CC1,-0.89% (active),-0.63%
CCOC(=O)c1oc2nc(-c3ccccc3)cc(-c3ccco3)c2c1N,97.1% (inactive),91.1%
FC(F)(F)C1CCCN(c2nsc3ccccc23)C1 (stereo not given),-0.41% (active),-0.5%
O=C(CN1C(=O)/C(=C/c2ccccc2)Sc2ccccc21)N1CCCC1,109% (inactive),98.3%
CCN1CCN(C(=O)N[C@@H](C(=O)N[C@@H]2C(=O)N3C(C(=O)O)=C(CSc4nnnn4C)CS[C@H]23)c2ccc(O)cc2)C(=O)C1=O,-0.62% (active),-0.46%

Compound,relative growth,relative growth (measured here: growth at 30 °C)
CC(Oc1ccccc1)C(=O)NC1CCCCC1 (stereo not given),110% (inactive),98.3%
CCOC(=O)Nc1nc2c(ccc3ccccc32)s1,92.4% (inactive),91.2%
Cc1ccc2nc(COC(=O)Cn3[nH]c(=O)c4ccccc4c3=O)cc(=O)n2c1,78.6% (inactive),90.7%
O=C(NCCc1ccccc1)c1ccc(C(=O)c2ccccc2)o1,99.2% (inactive),94.2%
C=CCn1c(C)nnc1SCCN1C(=O)c2ccccc2S1(=O)=O,91.3% (inactive),93.1%
CCn1c(CCl)nc2cc(C(=O)O)ccc21,119% (inactive),82.3%
CC(C)NC(=O)COc1ccc(-c2nn(C)c(=O)c3ccccc23)cc1,92.3% (inactive),86.8%
CC1=NN(c2ccccc2)C(=O)C1C=C1C(=O)N(C)C(=S)N(C)C1=O (stereo not given),109% (inactive),103%
Oc1ccc(-n2cccc2)cc1,84.2% (inactive),92.9%
O=C(NCCSc1ccccc1)c1cccnc1Oc1ccccc1,115% (inactive),76.2%
Cc1ccc2nc(CN3CCc4sccc4C3c3cccs3)cn2c1 (stereo not given),0.12% (active),-0.28%
CSc1nnc(NC(=O)c2nc(S(=O)(=O)Cc3ccc(F)cc3)ncc2Cl)s1,93.7% (inactive),90.3%
CC(=O)Nc1ccc2nc3c(cc2c1)[nH]c1ccccc13,114% (inactive),93.5%
O=C(Oc1ccc2oc(=O)sc2c1)c1ccccc1,92.5% (inactive),94%
CCCNS(=O)(=O)c1ccc(N2CCCCS2(=O)=O)cc1,101% (inactive),93.7%
CC(NC(=O)Nc1ccccc1)c1ccccc1 (stereo not given),76.7% (inactive),91.3%
CC(=O)Nc1nc(C)c(Cc2ccccc2)c(=O)[nH]1,106% (inactive),86.1%
COc1ccc(-c2nn(C)c3sc(C(=O)NCCN4CCN(c5ccccc5F)CC4)cc23)cc1OC,82.7% (inactive),76.9%
COC(=O)c1ccccc1NC(=O)CSc1ccccn1,93.1% (inactive),93.2%
Cn1c(-c2ccc(C(=O)c3ccccc3)s2)nc2ccccc21,101% (inactive),95.7%
CC(=O)Nc1ccc2c(c1)CN(C1CCCCC1)CO2,90.6% (inactive),87.6%
O=C1COc2ccc(C3=Nn4c(nnc4-c4ccncc4)SC3)cc2N1,97.9% (inactive),85.9%
